In all, about 39,000 compounds went through this assay and about 3,300 (8.5%) were called active. The sample as a whole holds a higher share of actives than the screen did.

For the experiment, the system named is HepG2. The experiment in a line: cytotoxicity call (relative viability < 0.9). The note with it: 10 µM.
In the case of `COC(=O)c1cn(C)cn1`, the cytotoxicity call is “inactive”.
Then `CC1(C)OC2CC3C4CC(F)C5=CC(=O)C=CC5(C)C4C(O)CC3(C)C2(C(=O)CO)O1` (stereo unspecified), with “inactive”; and `CC(C)NC(=O)Nc1ccc2c(c1)C(=O)N([C@H](C)CO)C[C@H](C)[C@H](CN(C)S(C)(=O)=O)OCCCC[C@H](C)O2`, with “inactive”; and `C=C(C)C1CCC2(C)CCC3(C)C(CCC4C5(C)CCC(O)C(C)(C)C5CCC43C)C12` (stereo unspecified), with “inactive”.
The entry for `Cc1cc(C(=O)Nc2cccc3c2O[C@H](CN(C)S(=O)(=O)c2ccc(Cl)cc2)[C@@H](C)CN([C@H](C)CO)C3=O)n(C)n1` is “inactive”; for `C[C@@H]1CCCCO[C@H](CN(C)C(=O)CCCN(C)C)[C@H](C)CN([C@@H](C)CO)C(=O)c2cc(NC(=O)Nc3ccc(F)cc3)ccc2O1` it is “inactive”.
Then `C[C@@H]1CCCCO[C@@H](CN(C)Cc2ccc(Cl)c(Cl)c2)[C@H](C)CN([C@H](C)CO)C(=O)c2cc(NC(=O)Nc3cccc4ccccc34)ccc2O1`, with “inactive”; and `C[C@H]1CN([C@@H](C)CO)C(=O)c2cc(NS(=O)(=O)c3ccccc3)ccc2O[C@H]1CN(C)S(C)(=O)=O`, with “inactive”; and `COc1ccc(NC(=O)Nc2ccc3c(c2)C(=O)N([C@@H](C)CO)C[C@H](C)[C@H](CN(C)C(=O)CCC(F)(F)F)OCCCC[C@@H](C)O3)cc1`, with “inactive”.
As for `CC(=O)O[C@@H]1[C@@H](O)C[C@@]2(C)[C@@H](CC[C@@H](C)[C@@]23Cc2c(O)cc4c(c2O3)CN([C@@H](CCC(=O)O)C(=O)O)C4=O)C1(C)C`, the cytotoxicity call is “inactive”.
Consider `CC(C)(O)CC(=O)NCCn1ccc2ncnc(Nc3ccc(Oc4cccc(C(F)(F)F)c4)c(Cl)c3)c21`, for which the cytotoxicity call was “inactive”.
Then `C[C@@]1(NC(=O)Cc2ccc(S(=O)(=O)N3CCOCC3)s2)CCS(=O)(=O)C1`, with “inactive”; and `C[C@H](CO)N1C[C@H](C)[C@@H](CN(C)S(=O)(=O)c2ccc(F)cc2)Oc2cc(C#Cc3ccc(F)cc3)ccc2S1(=O)=O`, with “inactive”; and `C[C@H]1CN([C@@H](C)CO)C(=O)Cc2cc(NC(=O)CCN3CCOCC3)ccc2O[C@H]1CN(C)Cc1ccc2c(c1)OCO2`, with “inactive”.
Then `C[C@H](CO)N1C[C@H](C)[C@H](CN(C)S(=O)(=O)c2ccccc2)Oc2c(NC(=O)c3ccncc3)cccc2C1=O`, with “inactive”.
Then `C[C@@H]1CN([C@@H](C)CO)C(=O)Cc2cc(NC(=O)NC3CCCCC3)ccc2O[C@@H]1CN(C)Cc1ccc(-c2ccccc2)cc1`, with “inactive”; and `CC(=O)N[C@H]1[C@@H](OCc2ccccc2)O[C@H](C(=O)O)[C@@H](OC(C)=O)[C@@H]1OC(C)=O`, with “inactive”; and `c1ccc(Cn2c(-c3ccc(OC[C@H](C4CCNCC4)n4c(-c5ccccc5)nc5ccccc54)cc3)nc3ccccc32)cc1`, with “active”.
Consider `COc1ccc(S(=O)(=O)N(C)C[C@@H]2Oc3ncc(-c4ccccc4)cc3C(=O)N([C@H](C)CO)C[C@@H]2C)cc1`, for which the cytotoxicity call is “inactive”.
Then `COC1=C(OC)C(=O)C(C/C=C(\C)CC/C=C(\C)CC/C=C(\C)CC/C=C(\C)CC/C=C(\C)CC/C=C(\C)CC/C=C(\C)CC/C=C(\C)CC/C=C(\C)CCC=C(C)C)=C(C)C1=O`, with “inactive”.
Then `CCC(=C(c1ccccc1)c1ccc(OCCN(C)C)cc1)c1ccccc1.O=C(O)CC(O)(CC(=O)O)C(=O)O`, with “inactive”; and `C[C@H]1CN([C@@H](C)CO)C(=O)Cc2cc(NS(C)(=O)=O)ccc2O[C@H]1CN(C)C(=O)Nc1ccc(F)cc1`, with “inactive”.
With `Cc1ccc(S(=O)(=O)Nc2ccc3c(c2)C(=O)N([C@@H](C)CO)C[C@@H](C)[C@H](CN(C)Cc2ccc4c(c2)OCO4)OCCCC[C@H](C)O3)cc1`, the cytotoxicity call was “inactive”.
Then `C[C@@H]1CN([C@@H](C)CO)C(=O)c2cc(NS(C)(=O)=O)ccc2O[C@H]1CN(C)C(=O)Nc1ccc2c(c1)OCO2`, with “inactive”.
The entry for `Cc1noc(C)c1NC(=O)Nc1cccc2c1O[C@@H](CN(C)Cc1ccc(Oc3ccccc3)cc1)[C@H](C)CN([C@@H](C)CO)C2=O` is “inactive”; for `O=C(O)CCC(=O)Nc1ccccn1` it is “inactive”.
The entry for `Cc1ccc2c(=O)c3ccccc3n(CCCN)c2c1C` is “active”; for `C[C@H](CO)N1C[C@H](C)[C@@H](CN(C)CC2CCCCC2)OCCCC[C@H](C)Oc2ccc(NC(=O)Nc3cccc4ccccc34)cc2C1=O` it is “active”.
Turning to `CO[C@H]1CN(C)C(=O)c2ccc(NS(=O)(=O)c3cn(C)cn3)cc2OC[C@@H](C)N(Cc2cccc(F)c2)C[C@@H]1C`, the cytotoxicity call was “inactive”.
Then `C[C@@H]1CN([C@H](C)CO)C(=O)c2cc(NC(=O)Cc3ccccc3)ccc2O[C@@H](C)CCCCO[C@@H]1CN(C)S(=O)(=O)c1ccc(F)cc1`, with “inactive”.
Then `C[C@@H]1CN([C@@H](C)CO)C(=O)c2cc(NS(=O)(=O)c3ccc(Cl)cc3)ccc2O[C@@H](C)CCCCO[C@H]1CN(C)C(=O)C1CCCCC1`, with “inactive”; and `Cc1ccc(S(=O)(=O)Nc2ccc3c(c2)CC(=O)N([C@@H](C)CO)C[C@@H](C)[C@@H](CN(C)Cc2ccc(-c4ccccc4)cc2)O3)cc1`, with “active”.
Regarding `C[C@@H]1CCCCO[C@H](CN(C)C(=O)Nc2cccc3ccccc23)[C@H](C)CN([C@@H](C)CO)C(=O)c2cc(NS(=O)(=O)c3ccc(F)cc3)ccc2O1`, the cytotoxicity call is “active”.
Turning to `C[C@@H]1CN([C@@H](C)CO)C(=O)c2cc(NS(=O)(=O)c3cn(C)cn3)ccc2O[C@@H]1CN(C)C(=O)Nc1ccccc1`, the cytotoxicity call was “inactive”.
Then `COCCNC(=O)C[C@@H]1CC[C@H]2[C@@H](COC[C@@H](O)CN2S(=O)(=O)c2ccccc2C)O1`, with “inactive”; and `C[C@@H]1CN([C@H](C)CO)C(=O)c2cc(NS(=O)(=O)c3ccc(Cl)cc3)ccc2O[C@@H]1CN(C)Cc1ccc(Cl)c(Cl)c1`, with “active”; and `C[C@H](NC(=O)[C@@H](Cc1ccc2ccccc2c1)NC(=O)[C@@H](C)N)C(=O)N[C@@H](Cc1c[nH]c2ccccc12)C(=O)N[C@H](Cc1ccccc1)C(=O)N[C@@H](CCCCN)C(N)=O`, with “inactive”.
Then `C[C@H](CO)N1C[C@H](C)[C@H](CN(C)Cc2ccc(-c3ccccc3)cc2)Oc2ccc(NC(=O)C3CCCCC3)cc2CC1=O`, with “inactive”; and `O=C1NC(=O)/C(=C\c2ccccc2)N1`, with “inactive”; and `C[C@H](CO)N1C[C@H](C)[C@H](CN(C)C(=O)Nc2cccc(C(F)(F)F)c2)OCc2ccccc2-c2ccccc2C1=O`, with “inactive”.
Then `Cc1noc(C)c1NC(=O)N(C)C[C@H]1OCCCC[C@H](C)Oc2ccc(NC(=O)C3CCCCC3)cc2C(=O)N([C@H](C)CO)C[C@@H]1C`, with “inactive”.
In the case of `C[C@H]1CCCCO[C@H](CN(C)CC2CCCCC2)[C@@H](C)CN([C@@H](C)CO)C(=O)c2cc(NC(=O)Nc3ccccc3)ccc2O1`, the cytotoxicity call was “inactive”.
Then `C[C@@H]1CCCCO[C@@H](CN(C)Cc2ccc(C(=O)O)cc2)[C@H](C)CN([C@H](C)CO)C(=O)c2cc(NS(=O)(=O)c3ccccc3)ccc2O1`, with “inactive”; and `C[C@H]1CN([C@@H](C)CO)C(=O)CCCn2nncc2CO[C@H]1CN(C)Cc1ccc2c(c1)OCCN2C`, with “inactive”.
Then `C[C@@H]1CN([C@@H](C)CO)C(=O)c2cc(NC(=O)Cn3cnnn3)ccc2O[C@H]1CN(C)Cc1ccc(-c2ccccc2)cc1`, with “inactive”.
`C[C@H]1CN([C@@H](C)CO)C(=O)c2cccc(NC(=O)Nc3ccccc3)c2O[C@H]1CN(C)Cc1ccc(C(=O)Nc2ccccc2N)cc1`: the cytotoxicity call is “active”.
The entry for `C[C@H](CO)N1C[C@H](C)[C@@H](CN(C)C(=O)Nc2ccc(C(F)(F)F)cc2)OCCCC[C@H](C)Oc2ccc(NC(=O)Nc3ccc(F)cc3)cc2C1=O` is “inactive”; for `Cc1ccc(S(=O)(=O)N(C)C[C@@H]2Oc3c(NC(=O)C4CC4)cccc3C(=O)N([C@H](C)CO)C[C@@H]2C)cc1` it is “inactive”.
Then `COc1ccc2c3c(n(c2c1)C)[C@H](CO)N(Cc1ccccc1)C[C@]13CCN(CC1)C(=O)Nc1cccc(c1)F`, with “inactive”.
Take `CCS(=O)(=O)Nc1ccc2c(c1)C(=O)N(C)[C@@H]1CC[C@H](CC(=O)N[C@H]3CCN(Cc4ccccc4)C3)O[C@H]1CO2`: the cytotoxicity call is “inactive”.
The entry for `C[C@H]1CN([C@@H](C)CO)C(=O)c2cccc(NC(=O)C3CCOCC3)c2O[C@@H]1CN(C)S(=O)(=O)c1ccc(F)cc1` is “inactive”; for `CN(C)CCCN1c2ccccc2CCc2ccccc21.Cl` it is “active”.
The entry for `CC(=O)Nc1cc2c(cc1N)OCCO2` is “inactive”; for `C[C@@H]1CN([C@H](C)CO)C(=O)Cc2cc(NC(=O)Nc3ccccc3)ccc2O[C@H]1CN(C)Cc1ccc(C(F)(F)F)cc1` it is “inactive”; for `C[C@H]1CCCCO[C@@H](CN(C)Cc2ccc(C(F)(F)F)cc2)[C@@H](C)CN([C@@H](C)CO)C(=O)c2cc(NC(=O)Cc3ccccc3)ccc2O1` it is “inactive”.
The entry for `C[C@H](CO)N1C[C@H](C)[C@@H](CN(C)C(=O)Nc2ccc(C(F)(F)F)cc2)Oc2c(NC(=O)NC3CCCCC3)cccc2C1=O` is “inactive”; for `O=C(Nc1cccc(C(F)(F)F)c1)c1ccc2ccccc2c1` it is “active”.
Take `C[C@H]1CN([C@@H](C)CO)C(=O)c2c(c3ccccc3n2C)-c2ccccc2CO[C@@H]1CN(C)Cc1cccc(O)c1`: the cytotoxicity call was “inactive”.
The entry for `COc1cc(NC(C)CCCN)c2ncccc2c1.O=P(O)(O)O.O=P(O)(O)O` (stereo unspecified) is “active”; for `CN(C)c1ccc(O)c2c1C[C@H]1C[C@H]3[C@H](N(C)C)C(=O)C(C(N)=O)=C(O)[C@@]3(O)C(=O)[C@H]1C2=O` it is “inactive”.
`C[C@@H]1CCCCO[C@@H](CN(C)CC2CC2)[C@H](C)CN([C@H](C)CO)C(=O)c2cc(NC(=O)Nc3ccc(F)cc3)ccc2O1`: the cytotoxicity call was “inactive”.
The entry for `CC(Cn1cnc2c(N)ncnc21)OCP(=O)(O)O` (stereo unspecified) is “active”.

The record behind these values is the antibiotic and cytotoxicity screens of Wong et al. (2023).
